The structures appear in SMILES notation. This is part of a sample that, as a whole, favours compounds with a hit. Of some 83,000 tested, about 20% had one in any assay.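 Note: values are percent growth. 100 is the growth of untreated cells, values between 100 and 0 indicate rising inhibition; between -100 and 0 indicates cell death.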 Active and inactive are the calls of the source. The calls were made as follows: active = growth percent below 10; inactive = the rest.

For this test, the system named is UO-31 renal. Description: NCI-60 one-dose screen, 48 h (100 = growth as untreated, 0 = no growth, -100 = all killed). The settings on record: 10 µM unless noted.
Regarding `COc1ccc2c(c1)C(=Nc1cc(OC)c(OC)c(OC)c1)C(=O)N2`, the growth is 46.9% (inactive). Then `COc1cnc2c(c1)C(=O)c1c-2n(CCCn2ccnc2)c(=O)c2cc(F)ccc12`, with -77.5% (active); and `C[C@]12CCC(=O)C=C1CCC1C2[C@@H](O)C[C@@]2(C)C1CC[C@]2(O)C(=O)COC(=O)CCC(=O)O` (some centres not stated), with 84.1% (inactive); and `C[C@@H]1[C@H]2[C@H](C=C3[C@@H]4CC[C@H]5Cc6nc7c(nc6C[C@]5(C)[C@H]4C[C@@H](O)[C@@]32C)C[C@@H]2CC[C@H]3C4=C[C@@H]5O[C@@]6(CC[C@](C)(CO)O6)[C@@H](C)[C@@]5(O)[C@@]4(C)[C@H](O)C[C@@H]3[C@@]2(C)C7)O[C@]12CCC(C)(C)O2`, with -6.3% (active). With `CCOC(=O)/C=C1/SC(=Nc2ccc(C#N)cc2)N(Cc2ccco2)C1=O` the figure was 31.6% (inactive); with `C[C@H](C(=O)N[C@@H](Cc1ccc(-c2ccccc2)cc1)C(=O)NC1CC(C)(C)NC(C)(C)C1)c1ccc(-c2ccccc2)c(F)c1`, -85.5% (active); with `CCSc1nc(-c2ccco2)n2nc(-c3ccco3)cc2n1`, 72.4% (inactive). Take `CN1CCN(c2nc3scc(-c4ccccc4)c3c(=O)[nH]2)CC1`: the growth is 81.4% (inactive).

For the compound `CC(=O)OC1Oc2cc(C)c(C)cc2-c2oc(=O)c(-c3ccccc3)cc21` (configuration not stated), the growth is 16.5% (inactive). With `N#CC(C#N)C(C#N)C#N` the figure was 89.1% (inactive); with `CCOC(=O)c1sc(NC(=O)COc2cccc(/C=C3\CCc4cc(OC)ccc4C3=O)c2)nc1C`, 14% (inactive). With `COc1cnc2c(c1)C(=O)c1c-2n(CCCN2CCOCC2)c(=O)c2cc(F)ccc12` the figure was -47.2% (active). Then `CCN1CC2=C(Nc3nc(SC)[nH]c(=O)c3C2c2cc(OC)c(OC)c(OC)c2)/C(=C/c2cc(OC)c(OC)c(OC)c2)C1` (configuration not stated), with 106% (inactive); and `CCOC(=O)CCC(=O)O[C@H]1[C@H](O[C@@H]2[C@@H](C)[C@H](O[C@H]3C[C@@](C)(OC)[C@@H](O)[C@H](C)O3)[C@@H](C)C(=O)O[C@H](CC)[C@@](C)(O)[C@H](O)[C@@H](C)C(=O)[C@H](C)C[C@@]2(C)O)O[C@H](C)C[C@@H]1N(C)C`, with 67.7% (inactive). On to `CNCCCn1c2c(c3ccc(F)cc3c1=O)C(=O)c1cc(OC)cnc1-2`, for which the growth is -89.3% (active). With `NC(=NCCCCCCN=C(N)/N=C(\N)Nc1ccc(Cl)cc1)/N=C(\N)Nc1ccc(Cl)cc1` the figure was 46.6% (inactive).

`O=C1CSC(c2ccccc2Cl)N1c1nnc(Cn2nnc3ccccc32)o1` (configuration not stated): the growth is 66.3% (inactive). Then `O=C(O)CCC(=O)OC[C@@H](NC(=O)C(Cl)Cl)[C@H](O)c1ccc([N+](=O)[O-])cc1`, with 72% (inactive); and `COc1ccc(-c2cc(-c3nnc(SCC(=O)Nc4ccc(C(C)=O)cc4)n3-c3ccccc3)c3ccccc3n2)cc1OC`, with 85.3% (inactive); and `C[C@H](C(=O)N[C@@H](Cc1ccc(-c2ccccc2)cc1)C(=O)NC1CC(C)(C)N(C)C(C)(C)C1)c1ccc(-c2ccccc2)c(F)c1`, with -80.9% (active). Then `O=C(O)C1C(c2ccccc2)c2ccccc2C(O)C1CO` (configuration not stated), with 78.2% (inactive); and `CSc1nc(Nc2ccc(S(=O)(=O)Nc3ccon3)cc2)c(C#N)c(-c2ccc(Cl)cc2)n1`, with 86% (inactive).

Take `Cc1cc(C)c(C(=O)c2cccs2)c(C)c1`: the growth is 67.8% (inactive). With `COC(=O)C1(NC(=O)CNC(=O)OCc2ccccc2)CCCC1` the figure was 93.1% (inactive).

Take `Cc1cc(C)nc(NS(=O)(=O)c2ccc(Nc3nc4nc(SCc5ccccc5)nc(-c5ccc(O)cc5)c4c(=O)[nH]3)cc2)n1`: the growth is 97% (inactive). Then `Nc1ccc(N=Nc2ccccc2)cc1[N+](=O)[O-]`, with 45.9% (inactive); and `NS(=O)(=O)c1cc2c(cc1Cl)NC=NS2(=O)=O`, with 82.1% (inactive); and `CCOC(=O)C1=CCC(n2cc(C)c(=O)[nH]c2=O)O1` (configuration not stated), with 96.9% (inactive). Then `C[C@@H]1C[C@@H]([C@@H](CC2CC(=O)NC(=O)C2)OC(=O)CC(=O)c2ccccc2)C(=O)[C@@H](C)C1`, with -10.2% (active).

For the compound `OCc1n(Cc2ccc3ccccc3c2)cc[n+]1Cc1ccc2ccccc2c1`, the growth was 83.5% (inactive).

With `COc1cnc2c(c1)C(=O)c1c-2n(CCCNC2=NCCS2)c(=O)c2cc(F)ccc12`, the growth was 15.9% (inactive). With `Cc1onc(-c2ccccc2Cl)c1C(=O)N[C@@H]1C(=O)N2[C@@H]1SC(C)(C)[C@@H]2C(=O)O` the figure was 80.4% (inactive); with `C[C@H]1O[C@@H](O[C@H]2[C@@H](O)C[C@H](O[C@H]3[C@@H](O)C[C@H](O[C@H]4CC[C@]5(C)C6C[C@@H](O)[C@]7(C)[C@@H](C8=CC(=O)OC8)CC[C@]7(O)C6CC[C@@H]5C4)O[C@@H]3C)O[C@@H]2C)C[C@H](O)[C@@H]1O` (some centres not stated), -82.4% (active). With `CC1CN(/N=C/c2ccc([N+](=O)[O-])o2)C(=N)O1` (configuration not stated) the figure was 73.9% (inactive); with `O=C1NCCc2c1noc2-c1ccccc1`, 88.2% (inactive). Then `CC(=O)c1ccccc1NC(=O)C(C)(c1ccccc1)c1ccccc1`, with 81.7% (inactive); and `Cc1n(Cc2ccc3ccccc3c2)c2ccccc2[n+]1Cc1ccc2ccccc2c1`, with 30.7% (inactive).

The values are drawn from PubChem BioAssay (NCI).
